# In PubChem BioAssay (NCATS):
# “And” between values parts separate entries of the source, which are not always exact repeats. Identical values can stand only once. Inconclusive results are not listed. A call without a number means that no potency is given here. The source made the active and inactive calls. Unless noted, calls come from the whole dose curve.
# Legend:
# [1] = Cytotoxicity counterscreen for inhibitors of SARS-CoV-2 cell entry (AID 1645845); note: nearly all actives have a fitted effect of over 50% in size
# Procedure, shortened: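 48 h compound treatment (after 1 h preincubation), HEK293-ACE2 cells, 37 C/5% CO2; ATP luminescence endpoint; normalized to cell wells and media blanks.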
# [2] = Primary qHTS to identify inhibitors of SARS-CoV-2 cell entry (AID 1645846); details: activity change, negative = inhibition: at 57.1 µM (top of the series) unless noted; note: nearly all actives have a fitted effect of over 45% in size
# Procedure, shortened: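 HEK293 cells stably expressing human ACE2, pre-treated 1 h with compound, then infected with MLV particles pseudotyped with Wuhan-Hu-1 spike (C-terminal 19-aa truncation). Luciferase luminescence after 48 h at 37 °C, normalised to spike PP and bald PP.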
# [3] = VSVG counterscreen qHTS to identify inhibitors of SARS-CoV-2 cell entry (AID 1645847); note: nearly all actives have a fitted effect of over 65% in size; note: potency is the fitted concentration of half-maximal effect
# Procedure, shortened: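 HEK293-ACE2 cells (Expi293F, human ACE2) pretreated 1 h with compound, then infected with MLV-based VSV-G pseudotyped particles for 48 h at 37 C; luciferase luminescence normalized to VSV-G PP and bald PP wells.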
# Papain (Carica papaya) = Papain (Carica papaya) (UniProt P00784); experiment: Primary qHTS assay for inhibitors of the protease papain (AID 1645873; active = well fitted inhibition curve with a large enough effect;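 note: papain turnover of Z-FR-AMC read as the AMC fluorescence gain over 10 min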)
# Sequence of Papain (Carica papaya) (P00784 whole entry, looked up): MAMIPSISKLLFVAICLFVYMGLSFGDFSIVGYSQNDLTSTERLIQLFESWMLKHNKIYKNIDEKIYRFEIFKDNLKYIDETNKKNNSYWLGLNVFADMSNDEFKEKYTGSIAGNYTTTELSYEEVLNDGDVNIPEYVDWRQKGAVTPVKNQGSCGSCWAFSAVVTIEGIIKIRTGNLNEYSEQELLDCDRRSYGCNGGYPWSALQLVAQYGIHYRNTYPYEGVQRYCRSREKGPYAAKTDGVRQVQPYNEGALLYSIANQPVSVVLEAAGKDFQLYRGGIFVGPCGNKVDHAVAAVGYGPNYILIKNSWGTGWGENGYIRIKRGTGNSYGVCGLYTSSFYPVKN
compound,measurement,setting,value
CC(C)c1onc(-c2c(Cl)cccc2Cl)c1COc1ccc(/C=C/c2cccc(C(=O)O)c2)c(Cl)c1,Potency,[1],inactive
same,Potency,[2],inactive
CN1C(=O)C(Cc2c[nH]c3ccccc23)NC1=S (centres undefined),Potency,[1],inactive
same,Potency,[2],inactive
Cc1cc(Nc2nc(N[C@@H](C)c3ncc(F)cn3)ncc2Cl)n[nH]1,Potency,[1],inactive
same,"activity change, negative = inhibition",[2],-52.3%
same,Potency,[3],6.81 µM (active)
C[C@@H](N)C(=O)O,Potency,[1],inactive
same,"activity change, negative = inhibition",[2],-18.7%
CN(C)CC/C=C1/c2ccccc2COc2ccc(CC(=O)O)cc21,Potency,[1],inactive
same,Potency,[2],inactive
same,"activity change, negative = inhibition",[2],-14.5%
CCCCCCCCCCCCCC(=O)N[C@H](CO)[C@H](O)c1ccc([N+](=O)[O-])cc1,Potency,[1],inactive
same,Potency,[2],inactive
CC(C)(C)c1nnc(NS(=O)(=O)c2ccccc2)s1,Potency,[1],inactive
same,Potency,[2],inactive
C[C@@H]1CCN(C(=O)CC#N)C[C@@H]1N(C)c1ncnc2[nH]ccc12,Potency,[1],inactive
same,"activity change, negative = inhibition",[2],-1.42%
c1ccc(C2(c3ccccc3)CC2C2=NCCN2)cc1 (centres undefined),Potency,[1],inactive
same,"activity change, negative = inhibition",[2],-20.9%
same,Potency,Papain (Carica papaya),inactive
CCCCCCCC(=O)OCC(O)CO (centres undefined),Potency,[1],inactive
same,"activity change, negative = inhibition",[2],-24.7%
C[C@H](NC(=O)Cc1cc(F)cc(F)c1)C(=O)N[C@@H]1C(=O)N(C)c2ccccc2-c2ccccc21,Potency,[1],inactive
same,"activity change, negative = inhibition",[2],3.07%
CC1=NN(c2ccccc2)C(=O)C1,Potency,[1],inactive
same,"activity change, negative = inhibition",[2],0.769% and -7.18%
CC(=O)NC(C)c1ccc(Oc2ccc(OC(C)C)cc2)cc1 (centres undefined),Potency,[1],inactive
same,"activity change, negative = inhibition",[2],-26.1% [at 114 µM]
Cn1cc(-c2ccc3nnc(C(F)(F)c4ccc5ncccc5c4)n3n2)cn1,Potency,[1],inactive
same,Potency,[2],inactive
C=C1C(=CC=C2CCC[C@]3(C)[C@@H]([C@H](C)C=C[C@H](C)C(C)C)CC[C@@H]23)C[C@@H](O)C[C@@H]1O,Potency,[1],inactive
same,Potency,[2],inactive
CC(=O)Nc1ccc(O)cc1,Potency,[1],inactive
same,"activity change, negative = inhibition",[2],-27.9%
CCCCOCCOc1nc(-c2ccc(C(=O)O)c(F)c2)sc1C,Potency,[1],inactive
same,"activity change, negative = inhibition",[2],-25.8%
same,Potency,[3],inactive
COc1ncnc(NS(=O)(=O)c2ccc(N)cc2)c1OC,Potency,[1],inactive
same,Potency,[2],inactive
same,"activity change, negative = inhibition",[2],-2.62%
Cc1n[nH]c(C)c1Cc1sc2c(c1C(=O)N1C[C@H](O)CO1)c(=O)n(C)c(=O)n2CC(C)C,Potency,[1],inactive
same,"activity change, negative = inhibition",[2],-55.4%
same,Potency,[3],1.24 µM (active)
NCCS,Potency,[1],inactive
same,Potency,[2],inactive
C[N+](C)(C)CC(=O)O,Potency,[1],inactive
same,"activity change, negative = inhibition",[2],-0.459% and -19.8%
same,Potency,Papain (Carica papaya),inactive
